# Experimental data from PubChem BioAssay (NCI).
# This is part of a sample that, as a whole, favours compounds with a hit. Of some 83,000 tested, about 20% had one in any assay.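 Each cell line was grown in a 96-well plate and treated with one concentration of compound for 48 hours. Values below 10 were considered active.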 Active and inactive are the calls of the source.
# Test system: MOLT-4 leukemia
# Assay: NCI-60 one-dose screen, 48 h (100 = growth as untreated, 0 = no growth, -100 = all killed)
# Details: 10 µM unless noted
row,Structure (SMILES),growth
1,CCOC(=O)CCC(NC(=O)C(Cc1ccc(N(CCCl)CCCl)cc1)NC=O)C(=O)OCC (stereo not drawn),5.13% (active)
2,COC(=O)[C@@H](C)C[C@H](Cc1ccccc1)NC(=O)c1nc([C@@H](C[C@H](C(C)C)N(C)C(=O)[C@@H](NC(=O)[C@H]2CCCCN2C)C(C)C)OC(C)=O)sc1C(C)C,5.59% (active)
3,CCCC(C)C1(CC)C(=O)NC(=O)N(C)C1=O (stereo not drawn),101% (inactive)
4,C=CCCCCCCCCC(=O)[O-].C=CCCCCCCCCC(=O)[O-].[Zn+2],103% (inactive)
5,COc1ccc(C(O)(C(=O)O)c2ccc(OC)cc2)cc1,87.1% (inactive)
6,Nc1c(F)cc(-c2nc3cc(F)ccc3[se]2)cc1F,78.7% (inactive)
7,CC(=O)O[C@@H]1CC[C@]2(C)[C@H]3CC[C@]4(C)C(=O)CC[C@H]4[C@@H]3C[C@@H]3SC(N)=N[C@@]32C1,45.6% (inactive)
8,CCCCNC(c1ccc(Cl)cc1)C(O)c1ccc(Cl)cc1 (stereo not drawn),9.52% (active)
9,CCOC(=O)[C@@H](C)C[C@H](Cc1ccccc1)NC(=O)c1csc([C@@H](C[C@H](C(C)C)N(C)C(=O)[C@H](CC)NC(=O)[C@H]2CCCCN2C)OC(C)=O)n1,9.18% (active)
10,C[Se]C(=O)c1ccccc1OC(C)=O,54.8% (inactive)
11,ClC1=C(Cl)C(Cl)(C2(Cl)C(Cl)=C(Cl)C(Cl)=C2Cl)C(Cl)=C1Cl,-36.7% (active)
12,CN[C@@]1(c2ccccc2Cl)CCCC[C@@H]1NCC1CCCO1 (stereo partly drawn),111% (inactive)
13,COc1cc2c(cc1OCc1ccccc1)C(CC(C)C)=[N+](C)CC2,91.8% (inactive)
14,CC(=O)O[C@H]1CC[C@H]2[C@@H]3CC=C4c5nc(-c6ccccc6)sc5CC[C@]4(C)[C@H]3CC[C@]12C,46.1% (inactive)
15,N#CC1(c2ccccc2)CCN(Cc2ccccc2)CC1,107% (inactive)
16,COc1ccc(/C=C\c2cc(OC)c(OC)c(OC)c2)cc1OCC(=O)Nc1nc2ccc(OC(F)(F)F)cc2s1,13.2% (inactive)
17,CC(C)(C)C(=O)OCOP(=O)(NCc1ccccc1)C1CCCN(O)C1=O (stereo not drawn),9.06% (active)

row,Structure (SMILES),growth
1,CC(=O)Nc1ccc(NC(=O)c2ccc([As](O)O)cc2)cc1,108% (inactive)
2,O[C@H](CN1CC1)[C@@H](O)CN1CC1,32.8% (inactive)
3,Cc1cc(C)c(CBr)c(C)c1,96.3% (inactive)
4,CCOP1(=O)CC(C)=C(Cl)C(P(=O)(OCC)OCC)C1 (stereo not drawn),106% (inactive)
5,CC12CCC3C(CCC4=CC(=O)CCC43CF)C1CCC2=O (stereo not drawn),106% (inactive)
6,C=C1[C@@H](C)[C@H]2[C@H](Cc3ccccc3)NC(=O)[C@]23[C@@H](O)/C=C/[C@@](C)(O)C(=O)[C@@H](C)C/C=C/[C@H]3[C@@H]1O,61.5% (inactive)
7,NC(=O)C(Br)c1ccccc1 (stereo not drawn),74.2% (inactive)
8,CCC(=O)Nc1ccc(Cl)c(Cl)c1,97.9% (inactive)
9,CC[C@H](C)[C@@H]1OC(=O)C(C)(C)[C@H](O)[C@H](Cc2ccccc2)OC(=O)[C@H](C(C)C)OC(=O)[C@@H](NC(=O)c2cccc(NC=O)c2O)[C@@H](C)OC1=O,37.7% (inactive)
10,Nc1ncnc2n[nH]nc12,86.4% (inactive)
11,COc1cc(/C=C/[N+](=O)[O-])cc(OC)c1,7.52% (active)
12,Clc1cccc(NCOOC2(OOCNc3cccc(Cl)c3)CCCCCC2)c1,92.7% (inactive)
13,Brc1ccc2c(c1)c(-c1nc(-c3c[nH]c4ncccc34)cs1)cn2CCN1CCOCC1,41.3% (inactive)
14,CC1=C(CCCNS(C)(=O)=O)C2=C(C)C3(CC3)[C@@](C)(O)C(=O)C2=C1,90.2% (inactive)
15,CCCCC1(CCC)C(=O)NC(=S)NC1=O,96.8% (inactive)
16,CC[C@H](C)[C@H](NC(=O)[C@H]1CCCCN1C)C(=O)N(C)[C@H](CC(=O)c1nc(C(=O)N[C@@H](Cc2ccccc2)C[C@H](C)C(=O)O)cs1)C(C)C,64.4% (inactive)
